In PubChem BioAssay AID1645886 (National Center for Advancing Translational Sciences (NCATS), 2021):
In all, about 16,000 compounds went through this assay and about 260 (1.6%) were called active. Inconclusive results (about 14%) are left out. The call rests on the fitted dose curve; in most records, active means well fitted inhibition curve with a large enough effect; inconclusive means small, poorly fitted or top-dose-only effect; inactive means no such curve, though single readings can be large or run the other way. Many of the other results were omitted from the sample, so actives are more common in it than they were. Where a SMILES comes first, the peptide text is derived from it. Bridges are numbered along the chain shown (N, C = ends). [ ]: non-standard residue; d: D form. The star is where a group is joined. X4 = CC[C@H](C)CCCCC(=O)*; Dab = NCC[C@H](N)C(=O)O

Target: Rap guanine nucleotide exchange factor 4 (Homo sapiens) (UniProt Q8WZA2)
Experiment: Validation qHTS for antagonist of cAMP-regulated guanine nucleotide exchange factor 4 (EPAC2); further: nearly all actives have a fitted effect of over 40% in size
Conditions: EPAC2 Rap1B BODIPY-GDP exchange, fluorescence; series mostly up to 112 µM; activity, negative = inhibition: at the top concentration
Description: Principle Investigator: Xiaodong Cheng Ph.D. The University of Texas Medical Branch, […], TX MLPCN Grant: NS066510 In multi-cellular eukaryotic organisms, the effects of cAMP are transduced by two ubiquitously-expressed intracellular cAMP receptors, the classic protein kinase A/cAMP-dependent protein kinase (PKA/cAPK) and the more recently discovered exchange protein directly activated by cAMP/cAMP-regulated guanine nucleotide exchange factor (EPAC/cAMP-GEF). Both PKA and EPAC are ubiquitously expressed in all tissues, and an increase in intracellular cAMP levels will lead to the activation of both PKA and EPAC. Therefore, careful dissections of the individual role and relative contribution of EPAC and PKA within the overall cAMP signaling in various model systems are critical for further elucidating the mechanism of cAMP signaling. To date no EPAC-specific antagonists and agonist, as well as isoform-specific agonists have been reported, and developing EPAC-specific pharmacological probes to determine the physiological functions that EPAC play in the overall cAMP-mediated signaling remains a major challenge within the research field. Furthermore, identified regulators of EPAC may lead to new mechanism-based therapeutic strategies specifically targeting the EPAC / cAMP-signaling components as EPAC has been implicated to play important roles in major human pathological conditions such as diabetes, heart disease, and cancer. This qHTS will be used to screen the Molecular Libraries Small Molecule Repository (MLSMR) as a concentration-titration series using the NCGC unique quantitative screening (qHTS) platform to find activators for EPAC1. In addition, this assay will also be used as a counterscreen for the EPAC2 qHTS. This fluorescent based assay is developed and validated for EPAC1 that measures exchange using EPAC effector Rap1 complex with BODIPY-GDP, a GDP analog with a tethered fluorophores. Activators are identified by monitoring the change in fluorescence signal as the exchanged free BODIPY-GDP has a reduced fluorescence compared to Rap1-bound BODIPY-GDP. Increase in signal (activation) is the desired outcome for the EPAC1 agonist while no activity in this assay is desired for the EPAC2 agonist counterscreen. Reference: [1] de Rooij, J., Zwartkruis, F. J., Verheijen, M. H., Cool, R. H., Nijman, S. M., Wittinghofer, A., and Bos, J.L. (1998) Nature 396, 474-477.
Briefly, three uL of reagents (100 nM EPAC2, 250 nM RAP1B-BODIPY-GDP, 50 uM GDP) were dispensed into a 1536-well Greiner black solid-bottom medium binding assay plate. Controls and test compounds (23 nL) were transferred to the plate via a Kalypsys pin tool equipped with a 1536-pin array. The plates were centrifuged at 1,000 rpm for 15 seconds followed by 5 minute incubation at room temperature. The assay plates were read at 5 minute intervals for 30 minutes in the ViewLux plate reader using 480nm excitation and 540nm emission filters. The results were normalized to the agonist positive control of 6.5 mM cAMP.

Chain of Rap guanine nucleotide exchange factor 4 (Homo sapiens) (Q8WZA2 whole entry, looked up): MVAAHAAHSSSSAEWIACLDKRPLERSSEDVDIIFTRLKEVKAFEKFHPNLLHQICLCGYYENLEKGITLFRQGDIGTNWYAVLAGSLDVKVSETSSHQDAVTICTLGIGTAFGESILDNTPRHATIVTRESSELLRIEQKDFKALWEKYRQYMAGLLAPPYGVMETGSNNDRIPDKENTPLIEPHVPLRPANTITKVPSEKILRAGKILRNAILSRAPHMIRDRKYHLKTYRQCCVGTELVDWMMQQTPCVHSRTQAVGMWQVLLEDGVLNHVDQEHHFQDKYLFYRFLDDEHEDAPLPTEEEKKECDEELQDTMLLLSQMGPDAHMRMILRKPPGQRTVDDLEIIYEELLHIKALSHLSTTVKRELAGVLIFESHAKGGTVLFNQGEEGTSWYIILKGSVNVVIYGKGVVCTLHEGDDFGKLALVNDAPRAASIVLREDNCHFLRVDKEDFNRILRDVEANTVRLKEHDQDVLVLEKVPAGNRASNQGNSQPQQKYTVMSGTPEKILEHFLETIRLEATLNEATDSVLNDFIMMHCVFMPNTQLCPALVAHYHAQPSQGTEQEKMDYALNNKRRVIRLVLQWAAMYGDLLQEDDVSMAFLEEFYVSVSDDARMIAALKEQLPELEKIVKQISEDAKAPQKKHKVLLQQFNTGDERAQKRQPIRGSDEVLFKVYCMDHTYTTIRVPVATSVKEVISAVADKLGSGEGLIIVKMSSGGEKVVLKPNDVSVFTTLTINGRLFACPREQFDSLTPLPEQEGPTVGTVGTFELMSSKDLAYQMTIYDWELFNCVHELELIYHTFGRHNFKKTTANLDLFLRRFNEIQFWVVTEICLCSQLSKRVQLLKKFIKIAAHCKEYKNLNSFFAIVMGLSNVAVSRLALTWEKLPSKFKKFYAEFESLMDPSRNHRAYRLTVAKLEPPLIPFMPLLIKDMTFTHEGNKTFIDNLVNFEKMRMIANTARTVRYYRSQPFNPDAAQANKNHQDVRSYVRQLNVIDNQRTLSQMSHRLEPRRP

activity, negative = inhibition, inactive:
Cc1cnc(CNc2cc(-c3c(C)noc3C)ncn2)cn1 -8.53%, Cn1cccc1C(=O)N1CCC[C@@]2(CCN(Cc3nccs3)C2)C1 -15.6%, Nc1nc2c(nc(Cl)n2C2OC(CO)C(O)C2O)c(=O)[nH]1 (stereo unspecified) -5.51%, CN(C)c1ncc2nc(-c3ccc(F)cc3)c(=O)n(Cc3ccc(F)cc3)c2n1 -4.5%, O=C(C(=O)N1CCOc2ccc(CN3CCN(Cc4ccccn4)CC3)cc2C1)c1ccccc1 -2.87%, CC(C)NC(=O)N1CCC2(CC1)CCN(C(=O)c1cccn1C)CC2 -21.4%, CS(=O)(=O)NC(=O)CCC/C=C\C[C@H]1C(=O)C[C@@H](O)[C@@H]1/C=C/[C@H](O)COc1ccccc1 25.7%, COC(=O)c1c(OCc2ccc(F)cc2)cc(=O)n2c1CCN(Cc1ccc3cccnc3c1)CC2 -20.7%, C=CC1(C)CC(=O)C2(O)C(C)(O1)C(OC(C)=O)C(O)C1C(C)(C)CCC(O)C12C (stereo unspecified) -12.8%, O=C(O)C[C@@H]1NC(=O)[C@H](Cc2ccccc2)NC1=O -8.54%, CCCS(=O)(=O)NCc1c(C)ncc2c1CCN(C(=O)c1ccc(F)c(F)c1)C2 6.27%, CC[C@H](C)CCCCC(=O)N[C@@H](CCN)C(=O)N[C@H](C(=O)N[C@@H](CCN)C(=O)N[C@H]1CCNC(=O)[C@@H]([C@H](C)O)NC(=O)[C@H](CCN)NC(=O)[C@H](CCN)NC(=O)[C@H](CC(C)C)NC(=O)[C@@H](CC(C)C)NC(=O)[C@H](CCN)NC1=O)[C@@H](C)O (X4-[Dab]T[Dab][Dab][Dab][dL]L[Dab][Dab][dT]; lactam 4-C) -25.8% [at 56.6 µM], CC(C)N1C[C@@H](NCc2ccccc2O)C[C@H]1C(=O)N1CCN(c2cccc(C(F)(F)F)c2)CC1 13%, COCCn1c(=O)c(CCc2ccccc2)nc2cnc(N3CCNCC3)nc21 -12.2%, O=c1c(-c2ccc(F)cc2)nc2cncnc2n1-c1ccccc1 9.92%, COCCNc1cc(-c2c(C)noc2C)ncn1 -5.38%, C/C=C/C=N/NC(=O)c1ccncc1 -17.4%, Cc1ccc(CN2CCCOCCS2(=O)=O)cc1 -2.57%, Nc1ccccc1N 7.39% [at 239 µM], COc1cccc(Nc2ncc3ncc(=O)n(C4CC4)c3n2)c1 -20.3%, CC(C)C1=CC2=CC[C@H]3[C@](C)(C(=O)O)CCC[C@]3(C)C2CC1 (stereo partly specified) -21.5%, Cc1cccc(CNC(=O)c2cnn(-c3nccc(-c4ccccc4F)n3)c2C2CC2)n1 13.1%, O=C(c1ccco1)N1CCC2(CC1)CCN(c1ncccn1)CC2 -28.8%, COc1ccc(F)c(CN2CCC3(CCC(CNC(=O)c4ccn(C)n4)O3)CC2)c1 (stereo unspecified) -3.57%, COc1ccccc1-c1ccnc(-n2ncc(C(=O)NCCCN3CCOCC3)c2C)n1 -2.97%, COc1ccc2c(c1)CCc1cnc(-n3ncc(C(=O)NCCN4CCOCC4)c3C)nc1-2 -24.8%, c1ccc2cc(C3=NCCN3)ccc2c1 27.3%, COc1ccc2c(c1)CCc1cnc(-n3ncc(C(=O)NCc4cccnc4)c3C3CC3)nc1-2 6.6%, CC(=O)N1CCC2(CCCN(Cc3ccccc3)C2)CC1 -10.6%, COc1ccccc1CNc1ncnc2ccc(-c3c(C)noc3C)cc12 -16%, N#Cc1ccccc1-c1ccc2ncnc(NCc3cccnc3)c2c1 -5.3%, COCCn1c(=O)c(-c2cc(F)cc(F)c2)nc2cnc(N3CCNCC3)nc21 -20.9%, CNc1ncnc2ccc(-c3cccc(NS(C)(=O)=O)c3)cc12 -7.28%, O=c1c(CCc2ccccc2)nc2cnc(N3CCNCC3)nc2n1Cc1cccs1 -10.5%, COCCN1CCN(C(=O)c2sc3ncnc(NCC4CCCO4)c3c2C)CC1 (stereo unspecified) -8.65%, O=C1CCNCCN1[C@H](CO)Cc1ccccc1 -7.85%, Cc1cccc(CNc2cc(-c3ccccc3Cl)ncn2)c1 -25.8%, COc1ccc(CN(C)CCn2cc(C(=O)N3CCSCC3)nn2)cc1C -9.24%, Cn1nccc1C(=O)NCC1CCC2(CCN(Cc3c(O)ccc4ccccc34)CC2)O1 (stereo unspecified) -14%, C/C=C(\C)C(=O)O[C@H]1CC(C)=C2C(=O)C=C(C)C2[C@@H]2OC(=O)[C@@](C)(OC(=O)C=C(C)C)C21 (stereo partly specified) -15.4%, CC[C@H](C)CCCCC(=O)N[C@@H](CCN)C(=O)N[C@H](C(=O)N[C@@H](CCN)C(=O)N[C@H]1CCNC(=O)[C@H]([C@@H](C)O)NC(=O)[C@H](CCN)NC(=O)[C@H](CCN)NC(=O)[C@H](CC(C)C)NC(=O)[C@@H](CC(C)C)NC(=O)[C@H](CCN)NC1=O)[C@@H](C)O (X4-[Dab]T[Dab][Dab][Dab][dL]L[Dab][Dab]T; lactam 4-C) -6.87%, COc1ccccc1N1CCN(C[C@@H]2CN3C(=O)N(C)c4ccccc4C3=N2)CC1 -26.1%, COCCn1c(=O)c(CCc2ccccc2)nc2cncnc21 -6.11%, COC1C[C@@H](O[C@@H]2C(C)C(=O)OC(C)C(C)C(O)C(C)C(=O)[C@@]3(CO3)CC(C)C(OC3OC(C)CC(N(C)C)C3O)C2C)OC(C)[C@@H]1O (stereo partly specified) -7.54%, COc1cc(-c2cccnc2)cc2c1OCCN(C(=O)Cc1csc(C)n1)C2 -11.1%

Potency, inactive:
COc1ccccc1N1CCN(CCN2C(=O)c3ccccc3C(C)(C)C2=O)CC1
